From PubChem BioAssay (Tox21)
Records with an inconclusive call do not appear. Calls of active or inactive are those of the source. Unless noted, calls follow the shape of the dose curve; as a rule, active = well fitted curve in the direction sought with a large enough effect in the repeat runs; inconclusive = weak or mixed curves; inactive = no such curve, though single readings can be large; an effect the other way counts as inactive or inconclusive.

Columns and labels:
[1] = target: Thyrotropin receptor (Homo sapiens) (UniProt P16473); assay: qHTS assay to identify small molecule antagonists of the thyroid stimulating hormone receptor (TSHR) signaling pathway (AID 1259385; calls by dose curve; also: nearly all actives have a fitted effect of over 20% in size)
Sequence of Thyrotropin receptor (Homo sapiens) (P16473 whole entry, looked up): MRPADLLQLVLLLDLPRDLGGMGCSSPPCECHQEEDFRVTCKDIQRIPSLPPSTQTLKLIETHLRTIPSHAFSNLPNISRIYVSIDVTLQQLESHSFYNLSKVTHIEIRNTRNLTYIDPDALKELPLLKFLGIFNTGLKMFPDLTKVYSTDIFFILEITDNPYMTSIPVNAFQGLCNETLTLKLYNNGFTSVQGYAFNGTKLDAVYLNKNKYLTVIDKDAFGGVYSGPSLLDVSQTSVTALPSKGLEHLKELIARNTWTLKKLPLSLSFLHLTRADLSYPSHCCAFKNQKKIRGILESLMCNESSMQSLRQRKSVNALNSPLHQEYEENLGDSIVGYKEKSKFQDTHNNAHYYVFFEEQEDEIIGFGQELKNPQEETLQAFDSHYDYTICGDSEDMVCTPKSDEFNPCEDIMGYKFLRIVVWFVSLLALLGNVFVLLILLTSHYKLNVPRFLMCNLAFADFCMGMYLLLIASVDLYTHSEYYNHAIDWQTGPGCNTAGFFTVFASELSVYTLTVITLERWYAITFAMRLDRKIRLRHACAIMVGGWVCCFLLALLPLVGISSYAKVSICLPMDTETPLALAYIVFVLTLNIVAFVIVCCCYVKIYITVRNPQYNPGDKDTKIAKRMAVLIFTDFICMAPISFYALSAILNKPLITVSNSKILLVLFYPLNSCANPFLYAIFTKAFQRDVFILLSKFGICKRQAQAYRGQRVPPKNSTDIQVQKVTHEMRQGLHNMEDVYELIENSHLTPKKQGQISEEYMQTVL
Procedure, shortened: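 TSHR-HEK293 cells (800/well) plated 18 h, then compounds with Ro20-1724 and TSH at 1.5 ng/mL final, 30 min at room temperature. cAMP quantified by HTRF (cAMP-d2/anti-cAMP-cryptate, 1 h); 15 concentrations in triplicate.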

[2] = qHTS assay to identify small molecule agonists of the estrogen receptor alpha (ER-alpha) signaling pathway in the presence of an antagonist - cell viability counter screen (AID 1259386);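 also: series mostly up to about 92 µM; cells exposed to compounds for 22 h at 37 °C before the viability read; nearly all actives have a fitted effect of over 30% in size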
Procedure, shortened: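 Viability counter screen using VM7Luc4E2 (full-length ER-alpha, four ERE-luciferase). The cells were treated with compounds alongside ICI-182,780 10.0nM for 22hr, and live-cell protease fluorescence was quantified with CellTiter-Fluor.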

[3] = target: Progesterone receptor (Homo sapiens) (UniProt P06401); assay: qHTS assay to identify small molecule agonists of the progesterone receptor (PR) signaling pathway (AID 1346784; calls by dose curve; also: nearly all actives have a fitted effect of over 30% in size)
Sequence of Progesterone receptor (Homo sapiens) (P06401 whole entry, looked up): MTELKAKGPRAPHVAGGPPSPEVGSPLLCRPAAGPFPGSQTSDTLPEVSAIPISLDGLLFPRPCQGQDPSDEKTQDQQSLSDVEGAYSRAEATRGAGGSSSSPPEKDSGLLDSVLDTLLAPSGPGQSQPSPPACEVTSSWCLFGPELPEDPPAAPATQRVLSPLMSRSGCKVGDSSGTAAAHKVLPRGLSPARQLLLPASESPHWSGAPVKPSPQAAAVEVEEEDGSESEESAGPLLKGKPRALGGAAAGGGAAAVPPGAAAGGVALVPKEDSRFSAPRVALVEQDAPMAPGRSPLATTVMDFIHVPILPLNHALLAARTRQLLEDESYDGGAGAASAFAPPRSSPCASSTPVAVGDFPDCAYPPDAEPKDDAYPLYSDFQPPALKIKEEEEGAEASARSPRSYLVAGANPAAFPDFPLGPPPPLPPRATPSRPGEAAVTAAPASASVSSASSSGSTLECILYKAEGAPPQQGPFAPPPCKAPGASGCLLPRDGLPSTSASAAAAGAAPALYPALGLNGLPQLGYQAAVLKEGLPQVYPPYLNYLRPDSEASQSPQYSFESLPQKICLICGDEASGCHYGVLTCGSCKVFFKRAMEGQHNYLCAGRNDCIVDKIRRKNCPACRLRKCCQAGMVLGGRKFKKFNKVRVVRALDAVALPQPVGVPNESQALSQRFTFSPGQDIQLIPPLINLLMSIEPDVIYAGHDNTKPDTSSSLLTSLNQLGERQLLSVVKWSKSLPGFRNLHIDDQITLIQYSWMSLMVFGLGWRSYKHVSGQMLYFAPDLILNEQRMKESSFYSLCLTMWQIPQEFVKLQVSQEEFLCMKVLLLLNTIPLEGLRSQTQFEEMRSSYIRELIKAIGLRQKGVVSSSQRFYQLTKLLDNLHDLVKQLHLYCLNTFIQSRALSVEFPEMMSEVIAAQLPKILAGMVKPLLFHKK
Procedure, shortened: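 Agonist qHTS: compounds pinned onto 3,000 PR-UAS-bla HEK 293T cells per well in charcoal-stripped serum medium, 16hr at 37C, then beta-lactamase activity measured by LiveBLAzer FRET fluorescence after 2 hours at room temperature.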

[4] = target: Progesterone receptor (Homo sapiens) (UniProt P06401); assay: qHTS assay to identify small molecule antagonists of the progesterone receptor (PR) signaling pathway (AID 1346795; active = well fitted inhibition curve with a large enough effect in the signal ratio in the repeat runs, not every such curve was filed as active; the % refers to the signal ratio)
Procedure, shortened: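 Antagonist mode with agonist R5020 at 1 nM final and 16 hr incubation at 37C. Reporter was beta-lactamase driven by UAS in HEK293T (PR-UAS-bla), 2% charcoal-stripped serum; signal from LiveBLAzer FRET substrate, 2 hr at room temperature.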

[5] = qHTS assay to identify small molecule antagonists of the progesterone receptor (PR) signaling pathway - cell viability counter screen (AID 1346798); also: series mostly up to about 92 µM; nearly all actives have a fitted effect of over 50% in size
Procedure, shortened: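 Cytotoxicity read as CellTiter-Glo luminescence (30 min, room temperature) in the same wells as the beta-lactamase readout. HEK293T PR-UAS-bla cells in charcoal-stripped 2% FBS received compound and R5020, then 16 h at 37C, 5% CO2.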

[6] = qHTS assay to identify small molecule agonists of the progesterone receptor (PR) signaling pathway - cell viability counter screen (AID 1346799; calls by dose curve; also: nearly all actives have a fitted effect of over 45% in size)
Procedure, shortened: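 Cytotoxicity measured by CellTiter-Glo luminescence (30 min, RT) in the same wells as the PR beta-lactamase agonist read. Those HEK293T cells had 16 h compound treatment at 37 C in 2% charcoal-stripped FBS medium.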

[7] = qHTS assay to identify small molecule antagonists of the TGF-beta/Smad signaling pathway - cell viability counter screen (AID 1346824); also: nearly all actives have a fitted effect of over 50% in size
Procedure, shortened: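 SBE-bla HEK 293T cells, incubated overnight, then compound plus 0.25 ng/mL TGF-beta1 (stock added) for 5 hr at 37 C. Viability was read in the same wells by CellTiter-Glo luminescence after 30 min at room temperature.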

[8] = qHTS assay to identify small molecule agonists of the TGF-beta/Smad signaling pathway - cell viability counter screen (AID 1346829); also: top concentration of the series differs between compounds; nearly all actives have a fitted effect of over 45% in size
Procedure, shortened: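 Here the cytotoxicity of library compounds is measured in SBE-bla HEK 293T cells treated for 5 hr, using CellTiter-Glo added to wells already read for the beta-lactamase reporter.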

[9] = qHTS assay to identify small molecule agonists of the TGF-beta/Smad signaling pathway (AID 1346859; active = well fitted activation curve with a large enough effect in the signal ratio in the repeat runs, not every such curve was filed as active; the % refers to the signal ratio; also: series mostly up to about 77 µM)
Procedure, shortened: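 Fluorescence (ex 405 nm; em 460 and 530 nm) was read 2 h after LiveBLAzer FRET substrate at RT. The preceding compound treatment of overnight-plated SBE-bla HEK293T cells lasted 5 h at 37 C.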

[10] = target: Thyrotropin-releasing hormone receptor (Homo sapiens) (UniProt P34981); assay: qHTS assay to identify small molecule antagonists of the thyrotropin-releasing hormone receptor (TRHR) signaling pathway (AID 1346877; active = well fitted inhibition curve with a large enough effect in the repeat runs, not every such curve was filed as active; also: series mostly up to about 51 µM)
Sequence of Thyrotropin-releasing hormone receptor (Homo sapiens) (P34981 whole entry, looked up): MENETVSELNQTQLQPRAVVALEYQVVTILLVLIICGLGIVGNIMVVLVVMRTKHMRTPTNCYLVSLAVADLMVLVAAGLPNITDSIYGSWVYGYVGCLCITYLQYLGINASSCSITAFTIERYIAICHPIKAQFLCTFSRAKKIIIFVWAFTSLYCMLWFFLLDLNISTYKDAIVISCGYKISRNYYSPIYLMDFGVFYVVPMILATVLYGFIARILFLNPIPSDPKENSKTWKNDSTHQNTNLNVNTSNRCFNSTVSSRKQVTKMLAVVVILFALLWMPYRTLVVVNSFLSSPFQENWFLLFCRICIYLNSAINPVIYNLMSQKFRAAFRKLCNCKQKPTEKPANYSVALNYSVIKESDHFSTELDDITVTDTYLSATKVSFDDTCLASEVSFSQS
Procedure, shortened: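 Following an 18 h incubation at 37 °C and a 2 h calcium dye load, TRHR-HEK293 cells were exposed to compound (5 min, room temperature) and challenged with TRH, 1 nM final.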

[11] = target: Thyrotropin-releasing hormone receptor (Homo sapiens) (UniProt P34981); assay: qHTS assay to identify small molecule agonists of the thyrotropin-releasing hormone receptor (TRHR) signaling pathway (AID 1346891; calls by dose curve; also: series mostly up to about 58 µM)
Procedure, shortened: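 Agonist-mode intracellular calcium readout: kinetic fluorescence over 3 min at 1 s intervals after compound addition to TRHR-HEK293 cells (18 h seeded, 2 h dye-loaded at 37 C). Fifteen concentrations, triplicates.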

[12] = Human pregnane X receptor (PXR) small molecule agonists, qHTS cell viability counter screen (AID 1346977); also: nearly all actives have a fitted effect of over 50% in size
Procedure, shortened: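 Same-well viability read: CellTiter-Fluor added after 23 hr compound exposure, fluorescence measured 1 hr later. Cells were PXR-Luc HepG2 seeded at 2,000/well in 5% charcoal-stripped FBS medium, rested 5 hr before dosing at 37 C.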

[13] = Caspase-3/7 induction in HepG2 cells by small molecules, qHTS assay (AID 1346978); also: nearly all actives have a fitted effect of over 15% in size
Procedure, shortened: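 Wild-type HepG2 cells, 2,000/well, settled 5 hr at 37 C and 5% CO2, then compound-treated for 17 hr; caspase-3/7 activity read by luminescent Caspase-Glo 3/7 after 30 min at room temperature.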

[14] = Caspase-3/7 induction in CHO-K1 cells by small molecules, qHTS cell viability counter screen (AID 1346979); also: nearly all actives have a fitted effect of over 35% in size
Procedure, shortened: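 Cytotoxicity counter screen: CellTiter-Fluor added to compound-treated wild-type CHO-K1 cells at 16 h (37C, 5% CO2), fluorescence measured 1 h later; same wells as caspase-3/7 measurement.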

[15] = Caspase-3/7 induction in CHO-K1 cells by small molecules, qHTS assay (AID 1346980); also: nearly all actives have a fitted effect of over 15% in size
Procedure, shortened: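 Wild-type CHO-K1 cells exposed to compounds for 17hr at 37 C, 5% CO2. Caspase-3/7 activity then measured by Caspase-Glo 3/7 luminescence after 30min at room temperature.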

[16] = Caspase-3/7 induction in HepG2 cells by small molecules, qHTS cell viability counter screen (AID 1346981); also: series mostly up to about 92 µM; nearly all actives have a fitted effect of over 30% in size
Procedure, shortened: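 Viability determined by CellTiter-Fluor fluorescence in HepG2 wells also used for the luminescent Caspase-Glo 3/7 read. Compounds were present for 16 hr at 37 C, 5% CO2 before reagent addition.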

[17] = target: Nuclear receptor subfamily 1 group I member 2 (Homo sapiens) (UniProt O75469); assay: Human pregnane X receptor (PXR) small molecule agonists, qHTS assay (AID 1346982); also: nearly all actives have a fitted effect of over 35% in size
Sequence of Nuclear receptor subfamily 1 group I member 2 (Homo sapiens) (O75469 whole entry, looked up): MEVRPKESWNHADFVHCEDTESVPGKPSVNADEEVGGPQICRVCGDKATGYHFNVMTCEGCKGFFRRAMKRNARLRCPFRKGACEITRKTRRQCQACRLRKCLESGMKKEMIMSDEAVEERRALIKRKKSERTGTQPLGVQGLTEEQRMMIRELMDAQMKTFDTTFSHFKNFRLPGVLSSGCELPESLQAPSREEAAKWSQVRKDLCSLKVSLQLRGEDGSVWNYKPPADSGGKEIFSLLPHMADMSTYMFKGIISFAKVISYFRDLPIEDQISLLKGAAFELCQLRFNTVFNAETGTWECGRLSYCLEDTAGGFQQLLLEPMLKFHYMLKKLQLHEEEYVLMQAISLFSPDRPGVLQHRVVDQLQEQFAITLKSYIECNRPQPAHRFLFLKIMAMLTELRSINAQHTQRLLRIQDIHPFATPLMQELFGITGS
Procedure, shortened: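 Compound-induced hPXR transactivation of a CYP3A4 luciferase reporter was scored in HepG2 PXR-Luc cells over 24 hr at 37 C, 5% CO2, by luminescence.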

[18] = target: Nuclear receptor subfamily 1 group I member 2 (Homo sapiens) (UniProt O75469); assay: CYP3A4 induction through human pregnane X receptor (PXR) by small molecules, qHTS assay (AID 1346984); also: nearly all actives have a fitted effect of over 40% in size
Procedure, shortened: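 Readings come from a luciferase reporter: DPX-2 cells, which are HepG2 cotransfected with PXR and a CYP3A4-promoter construct, were exposed to test compounds for 24 h at 37C before One-Glo detection.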

[19] = target: Nuclear receptor subfamily 1 group I member 2 (Homo sapiens) (UniProt O75469); assay: Human pregnane X receptor (PXR) activation by small molecules, qHTS assay (AID 1346985); also: nearly all actives have a fitted effect of over 40% in size
Procedure, shortened: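 DPX-2 cells (HepG2 co-transfected with a PXR response element and a CYP3A4-promoter luciferase construct) were seeded at 2,000 per well, rested 5 hr at 37C, then exposed to DMSO-dissolved compounds for 24 hr. Activation was read as luciferase luminescence.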

[20] = target: Nuclear receptor subfamily 1 group I member 2 (Rattus norvegicus) (UniProt Q9R1A7); assay: Rat pregnane X receptor (rPXR) activation by small molecules, qHTS assay (AID 1346983); conditions: rPXR luciferase reporter cells, One-Glo luminescence, 24 h; stronger effect = higher value; also: nearly all actives have a fitted effect of over 20% in size
Sequence of Nuclear receptor subfamily 1 group I member 2 (Rattus norvegicus) (Q9R1A7 whole entry, looked up): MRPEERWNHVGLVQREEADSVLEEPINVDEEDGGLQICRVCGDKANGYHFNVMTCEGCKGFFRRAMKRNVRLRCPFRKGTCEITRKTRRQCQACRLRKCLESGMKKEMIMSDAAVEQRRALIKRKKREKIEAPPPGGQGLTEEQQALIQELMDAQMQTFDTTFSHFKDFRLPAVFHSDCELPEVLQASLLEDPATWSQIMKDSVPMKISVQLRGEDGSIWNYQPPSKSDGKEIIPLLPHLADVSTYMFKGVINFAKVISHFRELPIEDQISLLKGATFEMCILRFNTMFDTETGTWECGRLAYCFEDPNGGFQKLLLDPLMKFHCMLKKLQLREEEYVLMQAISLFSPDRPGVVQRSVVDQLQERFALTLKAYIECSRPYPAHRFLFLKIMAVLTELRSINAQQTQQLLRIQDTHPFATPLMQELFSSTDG
Procedure, shortened: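 Cell-based rPXR activation assay: rPXR cells, 2,000 per well, rested 5hr at 37 C, then exposed to compounds in DMSO for 24 hr at 37 C. Luciferase activity read by One-Glo luminescence after 30 min at room temperature.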
% is scaled to controls: 0 for no effect and ±100 for the full control effect.

Cc1cnc(NS(=O)(=O)c2ccc(N)cc2)nc1
inactive: Potency [1] | Potency [2] | Potency [3] | Potency [4] | Potency [5] | Potency [6] | Potency [7] | outcome [8] | outcome [9] | outcome [10] | outcome [11] | Potency [12] | Potency [13] | Potency [14] | outcome [15] | Potency [16] | Potency [17]

CS(=O)(=O)O
inactive: Potency [1] | Potency [2] | Potency [3] | Potency [4] | Potency [5] | Potency [6] | Potency [7] | outcome [8] | outcome [9] | outcome [10] | Potency [12] | Potency [13] | Potency [14] | Potency [16] | Potency [17]

CCC(=O)OC(C)c1ccccc1 (stereo not given)
inactive: Potency [1] | Potency [2] | Potency [3] | Potency [4] | Potency [5] | Potency [6] | Potency [7] | outcome [8] | outcome [9] | outcome [10] | outcome [11] | Potency [12] | Potency [13] | Potency [14] | outcome [15] | Potency [16] | Potency [17]

C/C=C(\C)C#N
inactive: Potency [1] | Potency [2] | Potency [3] | Potency [4] | Potency [5] | Potency [6] | Potency [7] | outcome [8] | outcome [9] | outcome [10] | outcome [11] | Potency [12] | Potency [13] | Potency [14] | outcome [15] | Potency [16] | Potency [17]

Cc1[nH]c(=O)c(C#N)cc1-c1ccc2nccn2c1
inactive: Potency [1] | Potency [2] | Potency [3] | Potency [4] | Potency [5] | Potency [6] | Potency [7] | outcome [9] | outcome [10] | outcome [11] | Potency [12] | Potency [13] | Potency [14] | Potency [16] | Potency [17] | Potency [18] | Potency [19]

N=c1nc(N2CCCCC2)cc(N)n1O
inactive: Potency [1] | Potency [2] | Potency [3] | Potency [4] | Potency [5] | Potency [6] | Potency [7] | outcome [9] | outcome [10] | Potency [12] | Potency [13] | Potency [14] | outcome [15] | Potency [16] | Potency [17]

CCCCCCCCS(=O)(=O)Cl
inactive: Potency [1] | Potency [2] | Potency [3] | Potency [4] | Potency [5] | Potency [6] | Potency [7] | outcome [9] | outcome [10] | Potency [12] | Potency [13] | Potency [14] | outcome [15] | Potency [16] | Potency [17]

O=C(O)COc1nn(Cc2ccccc2)c2ccccc12
inactive: Potency [1] | Potency [2] | Potency [3] | Potency [4] | Potency [5] | Potency [6] | Potency [7] | outcome [8] | outcome [10] | outcome [11] | Potency [12] | Potency [13] | outcome [15] | Potency [16] | Potency [17] | max activation [20] -0.954% | Potency [18] | Potency [19]

CCCc1cc(C(N)=S)ccn1
inactive: Potency [1] | Potency [2] | Potency [3] | Potency [4] | Potency [5] | Potency [6] | Potency [7] | outcome [8] | outcome [9] | Potency [12] | Potency [13] | Potency [14] | outcome [15] | Potency [16] | Potency [17] | Potency [18] | Potency [19]

CCC(C)S (stereo not given)
inactive: activity change, negative = inhibition [1] -0.487% [at 3.27 µM] | activity change, negative = cytotoxicity [2] 1.97% [at 3.27 µM] | activation [3] -0.0244% [at 3.27 µM] | activity change, negative = inhibition [4] 8.27% [at 3.27 µM] | activity change, negative = cytotoxicity [5] -5.62% [at 3.27 µM] | activity change, negative = cytotoxicity [6] 1.88% [at 3.27 µM] | viability change, negative = cytotoxic [7] -5.42% [at 2.72 µM] | activation [9] -0.527% [at 2.72 µM] | activity, negative = inhibition [10] -1.08% [at 1.81 µM] | activation [11] 0.209% [at 2.04 µM] | activity change, negative = cytotoxicity [12] 2.43% [at 3.27 µM] | caspase activation [13] -0.355% [at 3.27 µM] | activity change, negative = cytotoxicity [14] 5.39% [at 3.27 µM] | caspase-3/7 activation [15] 1.28% [at 3.27 µM] | activity change, negative = cytotoxicity [16] -0.646% [at 3.27 µM] | activation [17] -2.18% [at 3.27 µM]

CN1CCC(=C2c3ccccc3CC(=O)c3sccc32)CC1
inactive: Potency [1] | Potency [2] | Potency [3] | Potency [4] | Potency [5] | Potency [6] | Potency [7] | outcome [8] | outcome [9] | Potency [13] | Potency [14] | outcome [15] | Potency [16] | Potency [17]

CCCCCCCCCCCCN(CCCCCCCCCCCC)CCCCCCCCCCCC
inactive: Potency [1] | Potency [2] | Potency [3] | Potency [4] | Potency [5] | Potency [6] | Potency [7] | outcome [8] | outcome [9] | Potency [12] | Potency [13] | outcome [15] | Potency [16] | Potency [17]

NS(=O)(=O)c1ccc(C(=O)O)cc1
inactive: Potency [1] | Potency [2] | Potency [3] | Potency [4] | Potency [5] | Potency [6] | outcome [8] | outcome [9] | Potency [12] | Potency [13] | Potency [14] | outcome [15] | Potency [16] | Potency [17]

O=C[C@H](O)[C@@H](O)[C@H](O)[C@H](O)CO
inactive: Potency [1] | Potency [2] | Potency [3] | Potency [4] | Potency [5] | Potency [6] | Potency [7] | outcome [9] | outcome [10] | Potency [12] | Potency [13] | Potency [14] | outcome [15] | Potency [16] | Potency [17]

c1ccc(CC2=NCCN2)cc1
inactive: Potency [1] | Potency [2] | Potency [3] | Potency [4] | Potency [5] | Potency [6] | Potency [7] | outcome [9] | outcome [10] | outcome [11] | Potency [12] | Potency [13] | Potency [14] | outcome [15] | Potency [16] | Potency [17] | max activation [20] -1.57% | Potency [18] | Potency [19]
